From PubChem
Rows were chosen to be rich in hits. Some 19% of all compounds tested hit in one or more screens of this group.
CHX counter-1 = counter-screen for Shiga toxin inhibitors: cycloheximide protein synthesis inhibition; cell reporter, cycloheximide protein synthesis inhibition counterscreen; AID 2314; max response, %; 12% of 300,000 active; in the data active means max response mostly above about 13%, no sharp cut-off; inactive means mostly below about 14%; further: read at 38.3 µM for the half of the compounds with a filed dose; 0% is about no effect
Shiga inhibitor = inhibitors of Shiga toxin in Vero cells. Vero cells, Shiga toxin protein synthesis inhibition reporter. inhibition, % at 38.7 µM. 9.2% of 290,000 active; in the data active means inhibition mostly above about 28%, no sharp cut-off; inactive means mostly below about 43%; further: 0% is about no effect
SARS PLpro yeast-1 = blocks SARS-CoV papain-like protease in a yeast assay; S. cerevisiae expressing SARS-CoV PLpro, growth rescue; Potency, µM (highest dose often 32.9 µM), without a hit: at the top dose activity, positive = growth rescue, most hits filed as activators; 0.19% of 330,000 active; calls by dose curve; further: potency means the concentration at half of the fitted maximal effect; 0% is about no effect; nearly all actives have a fitted effect of over 55% in size
AMA1 RON2 block = inhibitors of Plasmodium falciparum AMA1-RON2 interaction | AlphaScreen AMA1-biotinylated RON2 peptide binding | Potency, µM (highest dose often 58.2 µM), inactives show at the highest dose activity change, negative = inhibition, usual class: inhibitors | 0.2% of 360,000 active;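 further: potency means the concentration at half of the fitted maximal effect; 0% = vehicle wells and -100% = peptide control; nearly all actives have a fitted effect of over 45% in size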
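AMA1 (3D7) with his tag at 25 nM final met compounds first, then biotinylated RON2 peptide at 25 nM; detection used donor plus acceptor beads, 10 µg/mL apiece, read by AlphaScreen after 30 min at room temperature.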
Pf growth 96h = inhibits malaria parasite growth, 96 h. P. falciparum luciferase reporter growth, 96 h. Potency, µM (series often up to 28.7 µM), for inactives: at the highest dose activity change, negative = inhibition, usual class: inhibitors. 6.9% of 320,000 active; further: potency means the concentration at half of the fitted maximal effect; on the % scale 0 is the no-effect control and ±100 the full control effect
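Two parasite generations (96 h, 37 C, 5% CO2) of compound exposure in infected erythrocytes (0.05% parasitemia, 2% hematocrit). Luciferase-reporter P. falciparum; decreased luminescence indicates inhibited growth, aimed at apicoplast-acting delayed death.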
Pf growth 48h = inhibits P. falciparum growth in the first generation, 48 h; 5.9% of 310,000 active; Potency, µM (highest dose often 28.7 µM), without a hit: top-dose activity change, negative = inhibition, usual class: inhibitors; P. falciparum luciferase growth in erythrocytes, 48 h; AID 504832; further: potency means the concentration at half of the fitted maximal effect; on the % scale 0 is the no-effect control and ±100 the full control effect
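Read-out is firefly luciferase luminescence from an integrated reporter in P. falciparum, so falling signal marks reduced parasite growth. Infected erythrocytes were at 2% hematocrit and 0.1% parasitemia (final) in Albumax-supplemented RPMI 1640.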
CHX counter-2 = counter-screen for Shiga toxin inhibitors: cycloheximide protein synthesis block. shares compounds with Shiga inhibitor. 3% of 510 active. Cycloheximide counterscreen, protein synthesis reporter, Shiga toxin assay. Potency, µM (titrated, usually from 38.3 µM), without a hit: top-dose activity (activation), usual class: activators. AID 2318; calls by dose curve; further: potency means the concentration at half of the fitted maximal effect; 0% is about no effect
SARS PLpro yeast-2 = Inhibits SARS-CoV PLP in yeast, hit validation; shares compounds with SARS PLpro yeast-1; yeast expressing SARS-CoV PLpro, growth phenotype rescue; calls only; 19% of 1,000 active; AID 652038; call rule not given here
An asterisk follows results filed as active; i = inactive; ? = inconclusive; nt = no result shown; + = active, no number. Unless noted, the call rests on the fitted dose curve; in most records, active means well fitted curve in the direction sought with a large enough effect; inconclusive means small, poorly fitted or top-dose-only effect, or another doubt; inactive means no such curve, though single readings can be large; an effect the other way counts as inactive or inconclusive.

SMILES	CHX counter-1	Shiga inhibitor	SARS PLpro yeast-1	AMA1 RON2 block	Pf growth 96h	Pf growth 48h	SARS PLpro yeast-2	others
COc1ccc2cc(C(=O)N/N=C/c3sc4ccccc4c3O)ccc2c1	52*	111*	5µM*	57%	40%	?	+
Cc1c(C(=O)OCC2CCCO2)[nH]c2c1C(=O)CC(c1ccco1)C2 (stereo not drawn)	7	17	?	-13%	nt	?	i
CCC1(c2ccccc2)NC(=S)N(c2cccc(C)c2C)N1 (stereo not drawn)	-3	-7	3.2µM*	83%	0%	-11%	?
CC(=O)NCCC(=O)Nc1nc(-c2ccc3ccccc3c2)cs1	29*	52*	?	-6%	3%	28%	i
O=C(Nc1ccc(F)cc1)C(c1ccccc1)N1CCN(S(=O)(=O)c2ccccc2)CC1 (stereo not drawn)	0	-18	?	-7%	?	-12%	i
OCC1C2c3ccccc3C(c3ccccc32)C1CO (stereo not drawn)	-4	-4	1%	-2%	9%	2%	nt
Cc1ccccc1NC(=O)c1ccc(F)c(S(=O)(=O)NCC2CCCO2)c1 (stereo not drawn)	-4	-14	-5%	15%	24%	2%	nt
Cc1ccc(-n2c(C)c(C)c3c(N)ncnc32)cc1	2	34*	0%	0%	13%	21%	nt	CHX counter-2=2%
COc1nc(NCCc2ccc(OC)c(OC)c2)nc(OC)n1	1	-7	nt	-1%	nt	-9%	nt
CC(=O)c1cccc(CN2CCC(C(=O)Nc3ccc(Oc4cccnc4)cc3)CC2)c1	-1	-6	?	-28%	?	?	i
O=C(Nc1ccc2ccccc2n1)Nc1cccs1	-1	31	-2%	-2%	35%	19%	nt
Cc1cc(C)cc(-n2c(C)cc(C(=S)N3CCOCC3)c2C)c1	2	9	14µM*	-24%	42%	12µM*	+
O=C(N/N=C/c1sc2ccccc2c1O)c1ccccc1	50*	61*	4µM*	44%	?	4.7µM*	i
N[C@@H](Cc1ccc(O)cc1)c1nnc([C@H](CO)NC(=O)C2CCNCC2)o1	-2	-10	0%	91%	23%	2%	nt
O=C(CNC(=O)c1cccc(Br)c1)N/N=C/c1cc(Br)cc(Br)c1O	2	-13	3.5µM*	42%	-10%	4%	+
CC(=O)Nc1ccc(S(=O)(=O)N(C)CC(=O)OCC(=O)NC(C)C23CC4CC(CC(C4)C2)C3)cc1 (stereo not drawn)	-1	-6	?	3%	40%	7%	i
Cc1cc(N2CCCCCC2)nc(-c2ccccc2O)n1	4	59*	-12%	40%	nt	-26%	nt	CHX counter-2=2%
Cc1cccc(N(C)C(=O)COc2cc(=O)n(C)c3ccccc23)c1	7	-5	1%	-2%	21%	nt	nt
O=Cc1ccc(OCC(=O)N2CCc3ccccc32)c(Br)c1	nt	nt	3%	-21%	-1%	-23%	nt
COc1ccccc1C(=O)NC(=S)Nc1ccc(NC(=O)c2cccs2)cc1	-5	35	?	7%	8%	?	i
CC(=O)O[C@@H]1[C@@]2(C)O[C@H]2CC[C@]23O[C@H]2[C@H](OC3=O)C2=C(C)C(=O)O[C@@]21O	-2	-11	?	0%	-18%	20%	i
Cn1cc(/C=N/n2cnc3scc(-c4ccccc4)c3c2=O)c2ccccc21	-7	-12	?	-6%	3.3µM*	-11%	+
Cc1nn(CC(=O)NC2(C)CCS(=O)(=O)C2)c(C)c1S(=O)(=O)N(C)C (stereo not drawn)	nt	nt	?	-9%	nt	nt	i
Cc1ccc(NC(=O)N2CCC(C(=O)Nc3ccc(C)cc3C)CC2)cc1	0	-3	22%	3%	-2%	13%	nt
COc1ccc(-c2sc3ccc(OC)cc3c2-c2ccc(OC)nc2)cc1	nt	nt	-7%	-10%	nt	nt	nt
SMILES	CHX counter-1	Shiga inhibitor	SARS PLpro yeast-1	AMA1 RON2 block	Pf growth 96h	Pf growth 48h	SARS PLpro yeast-2	others
CC(NC(=O)c1ccc2nc(Cc3cccc(Cl)c3)oc2c1)c1ccncn1 (stereo not drawn)	nt	nt	nt	2%	nt	nt	nt
COc1cc(F)ccc1-c1csc(C(O)c2ccc(F)c(F)c2)n1 (stereo not drawn)	nt	nt	nt	2%	nt	nt	nt
COc1ccc(C(=O)Nc2ccc(Cl)c(S(=O)(=O)Nc3ccccc3OC)c2)cc1	5	14	?	-7%	?	?	?
N#C/C(=N\Nc1cccc(Cl)c1)C(=O)c1ccccc1	13	23	-37%	-13%	163%	10%	nt
CCCn1c(=O)c(C(=O)Nc2cccc(C)c2)c(O)c2ccccc21	14	23	-5%	58%	15%	4%	nt
Cc1ccc(S(=O)(=O)c2nc(NCCN(C)C)sc2Cl)cc1	-5	-5	?	22%	?	nt	i
COc1ccc(CCNC(=O)C(=O)NCC2OCCN2S(=O)(=O)c2ccccc2)cc1OC (stereo not drawn)	-2	-8	11µM*	-1%	?	-5%	i
O=C(Nc1nc2ccc(F)cc2s1)c1cccc(S(=O)(=O)N2CCc3ccccc32)c1	24*	35	3.2µM*	-11%	?	-2%	i
Cc1cc(C(=O)N/N=C/c2cc([N+](=O)[O-])ccc2O)c2ccccc2n1	-3	-2	3.2µM*	?	?	9.3µM*	i
Cc1noc(C)c1S(=O)(=O)Nc1cccc(CO)c1	0	45*	1%	18%	28%	21%	nt	CHX counter-2=-1%
Cn1c(-[n+]2c(-c3ccccc3)cc(-c3ccccc3)cc2-c2ccccc2)nc2cc([N+](=O)[O-])ccc21	12	42*	-39%	4%	3.3µM*	13µM*	nt	CHX counter-2=-3%
COCCNC(=S)NC(=O)CC12CC3CC(CC(C3)C1)C2	-4	-4	?	-13%	12%	?	+
CCn1cc(C(=O)NCc2ccccc2Cl)cn1	8	+	-7%	-6%	-22%	18%	nt	CHX counter-2=0%
CCOC(=O)N1CCN(C(=O)CCS(=O)(=O)c2cc3c(cc2Cl)NC(=O)CO3)CC1	-2	-4	?	5%	19%	-4%	i
C/C(=N/OCO/N=C(\C)c1ccccc1)c1ccccc1	6	8	-3%	12%	-15%	5%	nt
COC(=O)[C@@]1(Cc2ccc(F)cc2)[C@H]2c3cc(C(=O)N4CCCC4)n(CCc4ccc(O)c(O)c4)c3C[C@H]2CN1C(=O)c1ccccc1	7	53*	7%	nt	5.9µM*	?	nt	CHX counter-2=1%
O=C(NCc1cccc(Cl)c1)c1ccc(-n2ccnc2)c2ccoc12	nt	nt	nt	15%	nt	nt	nt
